# According to ChEMBL document CHEMBL3988442, “University of Dundee, Small-Polar-MMV Screening Library” (2021):
# What was measured:
# [1] = target: T1, Aspartate--tRNA(Asp/Asn) ligase (Mycobacterium tuberculosis (strain ATCC 25618 / H37Rv)) (UniProt P9WFW3); test: Assay for Asp RNA synthetase-1 from Mycobacterium tuberculosis; type: functional; parameters: scale not given: direction of the effect not stated beside the values; details: 30 µM; also: in the data most compounds retested in dose-response had high values
# T1 sequence (whole entry): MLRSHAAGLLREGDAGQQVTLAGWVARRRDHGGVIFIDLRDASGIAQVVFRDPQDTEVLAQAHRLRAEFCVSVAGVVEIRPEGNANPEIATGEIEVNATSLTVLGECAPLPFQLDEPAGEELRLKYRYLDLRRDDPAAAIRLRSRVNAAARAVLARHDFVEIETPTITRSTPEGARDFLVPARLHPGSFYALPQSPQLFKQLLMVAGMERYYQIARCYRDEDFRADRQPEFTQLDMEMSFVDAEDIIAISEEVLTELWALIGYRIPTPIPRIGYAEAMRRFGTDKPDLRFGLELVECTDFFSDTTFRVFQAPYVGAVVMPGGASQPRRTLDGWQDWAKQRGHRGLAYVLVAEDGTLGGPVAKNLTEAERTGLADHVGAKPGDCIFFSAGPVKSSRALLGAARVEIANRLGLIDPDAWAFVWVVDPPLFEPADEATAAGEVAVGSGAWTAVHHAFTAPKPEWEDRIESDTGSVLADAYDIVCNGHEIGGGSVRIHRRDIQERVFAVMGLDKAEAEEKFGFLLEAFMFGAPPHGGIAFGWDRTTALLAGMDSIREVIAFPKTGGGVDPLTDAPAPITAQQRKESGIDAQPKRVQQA
# [2] = target: Shiga toxin 2 (Escherichia coli O157:H7) (UniProt P09385+P09386); test: E. coli 0.157:H7 Shiga Toxin SOP - stx2 screening assay; type: functional; parameters: scale not given: direction of the effect not stated beside the values; details: 30 µM
Compound,Percent Effect [1] [%],Percent Effect [2] [%]
Cc1ccc(CCC(=O)N(C)CCN2CCOCC2)c(C)c1,-4.01,-8.65
CC(=O)NCC(=O)N1Cc2nccn2CC(CN2CCCC2)C1 (centres undefined),-4.29,2.69
Cn1cc(C2CCCN2Cc2csc(C(C)(C)C)n2)cn1 (centres undefined),-4.83,-11.7
Cc1ncccc1O[C@H]1CCN(C(=O)c2cccs2)CC[C@@H]1O,4.9,6.92
CSc1ccsc1C(=O)N1CCN(CC(C)(C)O)CC1,2.72,-13.5
CN(C)S(=O)(=O)c1ccc(OCCNCCn2cccn2)cc1,-6.56,-13.8
COC(=O)CC(c1ccccc1)c1oc(C)cc(=O)c1O (centres undefined),-2.11,-6.67
CC(C)N(C)S(=O)(=O)N(C)Cc1ccc2c(c1)OCO2,-7.16,-23.7
Cc1cc(C(N)=O)ccc1NC(=O)c1nc(N2CCCC2)ncc1Cl,1.84,-35.5
COc1ccccc1CC(=O)NS(=O)(=O)c1ccc(C(N)=O)cc1,1.21,7.74
Cc1nc(C2CCCN(C(=O)CCCn3ccnc3C)C2)no1 (centres undefined),-1,14.1
O=C(NCC(=O)N1CCCCC1)c1ccc(Cl)cc1I,0.257,1.85
O=C(NCc1cccs1)[C@H]1CC[C@@H]2[C@@H](CCN2c2ncccn2)O1,3.22,-3.66
Cc1nccn1-c1cccc(C2CCCN2S(=O)(=O)c2cn(C)cn2)n1 (centres undefined),12.1,45.9
CNc1cccc(C2CCCN(C(C)=O)C2)n1 (centres undefined),7.52,23.2
CCNC(=O)N(C)C(c1cccc(F)c1)c1ccccn1 (centres undefined),-4.31,-5.85
Cc1cc(CNC(=O)N2CCN(c3nc(C)c(C)s3)CC2)no1,-1.96,24
